Source: PubChem BioAssay (National Center for Advancing Translational Sciences (NCATS))
HT1080 IDH1KD tx = qHTS for induction of synthetic lethality in tumor cells producing 2HG: qHTS for the HT-1080-IDH1KD cell line. 2% of 360,000 active. HT-1080 IDH1 knockdown viability, ATP luminescence, 48 h. Potency, µM (doses to about 46.1 µM), inactives show top-dose activity, negative = toxicity, hits mostly cytotoxic;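 note: 0% = DMSO wells and -100% = cell-free medium wells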
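IDH1KD HT-1080 cells, 750/well, RPMI + 5% FBS; compound pinned after 2 h settling; 48 h, 37 °C; CellTiter-Glo luminescence; % activity normalised to DMSO and no-cell wells; curves fitted, classed by r2 and efficacy.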
ATXN viability = Viability Counterscreen for Primary qHTS for Inhibitors of ATXN expression; 0.49% of 400,000 active; AID 651635, 2014; Potency, µM (series often up to 56.7 µM), actives largely listed as cytotoxic; S2 cells (HEK-293 line with an ATXN2-luciferase reporter) viability, CellTiter-Fluor protease fluorescence, 24 h; note: nearly all actives have a fitted effect of over 40% in size
HT1080-NT tox = qHTS for induction of synthetic lethality in tumor cells producing 2HG: qHTS for the HT-1080-NT fibrosarcoma cell line. HT-1080-NT fibrosarcoma viability, CellTiter-Glo ATP luminescence, 48 h. Potency, µM (top dose mostly 46.1 µM), without a hit: at the top dose activity, negative = less viability, most hits filed as cytotoxic. 1.6% of 360,000 active;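 note: NT is the 2HG producing partner of a matched IDH1 knockdown line; 0% = DMSO-treated cells and -100% = media-only wells without cells; nearly all actives have a fitted effect of over 55% in size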
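Toxicity toward the 2HG-producing NT line was scored as %Activity, normalised to DMSO and no-cell wells, from CellTiter-Glo luminescence after 48 hours' treatment.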
HepG2 viability = qHTS for Inhibitors of TGF-b: Cytotox Counterscreen. AID 588856, 2011. HepG2 CAGA-GFP viability, ATP luminescence, 18 h. Potency, µM (titrated, usually from 46.1 µM), for the others: at the top dose activity change, negative = cytotoxicity, most hits filed as cytotoxic. 0.76% of 410,000 active
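CellTiter-Glo luminescence gave cytotoxicity after 18 hours at 37 degrees C. The cells were HepG2 CAGA-GFP in 1% FBS DMEM, stimulated with 500 pg/mL TGF-beta after compound addition. %Activity was normalised to no-cell wells (complete cell-killing) and DMSO (no toxicity), and curves were fitted and classified.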
TGFb inhibitor = qHTS for Inhibitors of TGF-b. HepG2 CAGA-GFP TGF-b/SMAD3 reporter, GFP fluorescence, 18 h; TGF-beta stimulated, 500 pg/mL final. Potency, µM (top dose mostly 46.1 µM), inactives show at the highest dose activity, negative = inhibition, usual class: inhibitors. 1.2% of 410,000 active; note: % is set by controls: 0 for no effect and ±100 for the full control effect; nearly all actives have a fitted effect of over 65% in size
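HEPG2 CAGA-GFP, 1000 cells/well; 2 h settle, 37 C; cpd via pin tool; TGF-b 500 pg/mL final; 18 h, 37 C; GFP imaging ex488/em500-530; %Activity normalised to -TGF-b and +DMSO controls; CRC fit, curve class.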
ATXN2 expr inh = Primary qHTS for Inhibitors of ATXN expression; HEK-293 ATXN2-luciferase reporter, luminescence, 24 h; Potency, µM (doses to about 57 µM), for the others: at the highest dose activity change, negative = inhibition, most hits filed as inhibitors; 0.72% of 360,000 active; note: % is set by controls: 0 for no effect and ±100 for the full control effect; nearly all actives have a fitted effect of over 55% in size
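qHTS (up to 57 uM final) was run with 24 h compound exposure of reporter cells at 37 °C. Each well was multiplexed: SteadyGlo luminescence measured ATXN2-luciferase expression after a fluorogenic Gly-Phe-AFC viability readout (25 uM final).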
The depositor's hits bear a star; [ ] = another dose, or the depositor's remark. Most compounds without a hit are left out; they make up all but 3.8% or so of the library. Calls come from the whole dose curve; as a rule, active = well fitted curve in the direction sought with a large enough effect; inconclusive = small, poorly fitted or top-dose-only effect, or another doubt; inactive = no such curve, though single readings can be large; an effect the other way counts as inactive or inconclusive. Potency is the fitted concentration of half-maximal effect.

Results for COc1cccc(CNc2nc3cc(-c4ccc(C(=O)N5CCN(C)CC5)cc4)sc3c(=O)n2C)c1 ?
HT1080 IDH1KD tx: 15µM*; ATXN viability: inactive; HT1080-NT tox: 23µM*; HepG2 viability: -44%; TGFb inhibitor: inconclusive; ATXN2 expr inh: inconclusive

Results for CCc1nn2c(=O)cc(COC(=O)c3cccs3)nc2s1 ?
HepG2 viability: -1%; TGFb inhibitor: 1%

What do the screens show for `CSc1oc(-c2ccc(F)cc2)nc1S(=O)(=O)c1ccc(F)cc1`?
HT1080 IDH1KD tx: -1%; ATXN viability: inactive; HT1080-NT tox: 25%; HepG2 viability: -32%; TGFb inhibitor: -2%; ATXN2 expr inh: -3%

How did C[C@]12CC[C@@H]3c4ccc(O)cc4CC[C@H]3[C@H]1CC[C@H]2O do in these assays?
ATXN2 expr inh: -17%

How did COc1ccc(CCN2C(=O)c3[nH]nc(-c4ccccc4O)c3C2c2cccc(Cl)c2)cc1 (stereo not drawn) do in these assays?
HT1080 IDH1KD tx: 12µM*; ATXN viability: inconclusive; HT1080-NT tox: 23µM*; HepG2 viability: -92%; TGFb inhibitor: inconclusive; ATXN2 expr inh: -26%

How did CN(Cc1ccc(OC(F)F)cc1)C(=O)c1cccc(S(=O)(=O)N2CCN(Cc3ccccc3)CC2)c1 do in these assays?
HT1080 IDH1KD tx: -17%; ATXN viability: inactive; HT1080-NT tox: -22%; HepG2 viability: -4%; TGFb inhibitor: 10µM*; ATXN2 expr inh: inconclusive

What do the screens show for `COC(=O)C1=C[C@@H](C(=O)OC)C2C3=C(C(=O)[C@@]2(C)NC(=O)c2ccccc2)[C@H](C)[C@@H]2C(=O)N(C)C(=O)[C@@H]2[C@@H]3C1` (stereo partly drawn)?
HepG2 viability: -3%; TGFb inhibitor: -25%

What do the screens show for `COc1ccc(-c2noc(CSc3nnc(Cc4ccccc4)n3-c3ccc(F)cc3)n2)cc1`?
HepG2 viability: -36%; TGFb inhibitor: 16µM*; ATXN2 expr inh: inconclusive

What do the screens show for `CCCS(=O)(=O)c1c(S(=O)(=O)CCC)c2c(C)cccn2c1C(N)=O`?
HT1080 IDH1KD tx: 2%; ATXN viability: inactive; HT1080-NT tox: -4%; HepG2 viability: -12%; TGFb inhibitor: -1%; ATXN2 expr inh: -3%

Results for CN(C)S(=O)(=O)c1ccc2nc(NC(=O)c3cccnc3)sc2c1 ?
HT1080 IDH1KD tx: 7%; ATXN viability: inactive; HT1080-NT tox: 7%; HepG2 viability: -2%; TGFb inhibitor: -4%; ATXN2 expr inh: 4%

What do the screens show for `C#CCOCCOCCOCCNc1nc(N2CCN(C(=O)CCCCCCCCCCNC(=O)[C@@H](CCSC)n3cc(CCO)nn3)CC2)nc(N2CCN(C(=O)CCCCCCCCCCNC(=O)[C@H]([C@@H](C)CC)n3cc(CCCCN=C(N)N)nn3)CC2)n1`?
HT1080 IDH1KD tx: inconclusive; ATXN viability: 16µM*; HT1080-NT tox: inconclusive; HepG2 viability: -76%; TGFb inhibitor: inconclusive; ATXN2 expr inh: inconclusive

Results for CN(C)c1cc[n+](CC(=O)Nc2ccc(Cl)cc2)cc1 ?
HT1080 IDH1KD tx: inconclusive; ATXN viability: inactive; HT1080-NT tox: 6.5µM*; HepG2 viability: -26%; TGFb inhibitor: -24%; ATXN2 expr inh: inconclusive

What do the screens show for `O=c1[nH]c2c(-c3nc(-c4ccc(F)cc4)cs3)c(O)cn2c2ccc(Br)cc12`?
HepG2 viability: -13%; TGFb inhibitor: 41%

How did CC(CNC(=O)c1cnn(-c2ccc(F)cc2)c1-n1cccc1)c1ccccc1 (stereo not drawn) do in these assays?
ATXN viability: inactive; HepG2 viability: -9%; TGFb inhibitor: 10µM*; ATXN2 expr inh: -27%

How did O=C(N/N=C/c1ccccn1)c1cc([N+](=O)[O-])cc([N+](=O)[O-])c1 do in these assays?
HT1080 IDH1KD tx: -9%; ATXN viability: inconclusive; HT1080-NT tox: -11%; HepG2 viability: -52%; TGFb inhibitor: 4.5µM*

How did COC(=O)c1c(-c2ccc(F)cc2)noc1N do in these assays?
HT1080 IDH1KD tx: 11µM*; ATXN viability: inactive; HT1080-NT tox: 6%[9.24 µM]; HepG2 viability: 10%; TGFb inhibitor: -11%; ATXN2 expr inh: 21%

What do the screens show for `CC1(c2ccccc2)NC(=S)N2C1NC(=S)N2c1ccccc1` (stereo not drawn)?
HT1080 IDH1KD tx: -14%; ATXN viability: inactive; HT1080-NT tox: -9%; HepG2 viability: -47%; TGFb inhibitor: 0%; ATXN2 expr inh: -6%

Results for CC(C)c1ccc(-c2nnc3n(CCc4ccccc4)c(=O)c4ccccc4n23)cc1 ?
ATXN viability: inactive; HepG2 viability: -1%; TGFb inhibitor: 0%; ATXN2 expr inh: 10%

How did FC(F)(F)c1cnc(NNC(=S)Nc2ccc(Cl)cc2)c(Cl)c1 do in these assays?
HT1080 IDH1KD tx: inconclusive; ATXN viability: inconclusive; HT1080-NT tox: inconclusive; HepG2 viability: -62%; TGFb inhibitor: 2.8µM*; ATXN2 expr inh: inconclusive

Results for CCOC(=O)c1c(Oc2ccc(C(C)=O)cc2)nnc(-c2ccccc2)c1-c1ccccc1 ?
ATXN viability: inconclusive; HepG2 viability: -4%; TGFb inhibitor: inconclusive; ATXN2 expr inh: inconclusive

Results for O=C(NCc1cccs1)c1noc2c1CCCC2 ?
HT1080 IDH1KD tx: 18µM*; ATXN viability: inactive; HT1080-NT tox: inconclusive; HepG2 viability: -4%; TGFb inhibitor: -4%; ATXN2 expr inh: 0%

How did CCN(C(=O)c1cn(-c2cccc(OC)c2)c(=O)c2ccccc12)c1ccccc1C do in these assays?
HepG2 viability: 0%; TGFb inhibitor: -9%

Results for Cc1ccc(NS(=O)(=O)c2cc(Br)cnc2N)c(Cl)c1 ?
HT1080 IDH1KD tx: -6%; ATXN viability: inactive; HT1080-NT tox: -12%; HepG2 viability: 4%; TGFb inhibitor: -10%; ATXN2 expr inh: -10%

How did CC(C)n1cc(CN2CCCC(C(=O)Nc3cccc(-c4cc5ccccc5[nH]4)c3)C2)cn1 (stereo not drawn) do in these assays?
HT1080 IDH1KD tx: inconclusive; ATXN viability: inconclusive; HT1080-NT tox: 21µM*; HepG2 viability: -103%; TGFb inhibitor: inconclusive; ATXN2 expr inh: 28µM*

Results for Cc1ccc(O)c(C(CC(=O)NCC2(c3ccccc3)CCCC2)c2ccccc2)c1 (stereo not drawn) ?
HepG2 viability: -110%

How did Cc1cc(C(=O)NNc2ccc(F)cc2)no1 do in these assays?
HT1080 IDH1KD tx: 5.2µM*; ATXN viability: inactive; HT1080-NT tox: inconclusive; HepG2 viability: -3%; TGFb inhibitor: -9%; ATXN2 expr inh: -7%

How did CC(=O)c1cccc(-c2ccc3c(c2)C(C)(Cc2ccccc2C#N)C(=O)N3)c1 (stereo not drawn) do in these assays?
HT1080 IDH1KD tx: -12%; ATXN viability: inactive; HT1080-NT tox: -20%; HepG2 viability: -6%; TGFb inhibitor: 19%; ATXN2 expr inh: -30%

Results for CCOC(=O)C1CCCC(NS(=O)(=O)c2ccc(NC(C)=O)cc2)C1 (stereo not drawn) ?
HT1080 IDH1KD tx: 1%; ATXN viability: inactive; HT1080-NT tox: -2%; HepG2 viability: -13%; TGFb inhibitor: 11µM*; ATXN2 expr inh: 4%
